This note sets out measurements from ChEMBL document CHEMBL4513216, “Probing the Open Global Health Chemical Diversity Library for Multistage-Active Starting Points for Next-Generation Antimalarials” (ACS Infect Dis, 2020).

About 8,600 (12%) of roughly 69,000 compounds showed an effect of 50% or more. Only a selection was taken, and strong results are over-represented in it overall.

In this assay the test system is Plasmodium berghei. In words: Screen against P. berghei liver stage (PbLuc), transformed with Luciferase, at 10uM. In kind it is functional, HepG2. Conditions: tested at 10 uM.
With `Cc1cc(C)c2c(N3CCN(CCN4CCOCC4)CC3)ncnc2n1`, the INHIBITION amounted to 40.3%.
With `COc1cccc(-c2cnc3n2CCC32CCN(S(C)(=O)=O)CC2)c1`, the INHIBITION is 39.3%.
Next, `Cc1cc(C(=O)N2CCN(c3nc4c(C(C)C)cccc4s3)CC2)no1`: 90.4%; `CC(CCN1CCCn2nc(CNS(C)(=O)=O)cc2C1)c1ccccc1` (stereo unspecified): 27.6%; `O=C(c1cccs1)N1CCC2(CC1)CN(c1cncnc1)C(=O)CO2`: 48.6%.
As to `O=C(c1cc2c(s1)CCC2)N1CCCC1Cn1cccn1` (stereo unspecified), the INHIBITION is listed as -18.8%.
With `COc1ccc(CN2CCO[C@H]3[C@H](Oc4ccccn4)CC[C@@H]32)cc1`, the INHIBITION was determined as 41.2%.
For the compound `CCS(=O)(=O)N1CC(=O)N(CCCc2ccccc2)CC(O)C1` (stereo unspecified), the INHIBITION is recorded as 26.8%.
With `Cc1nc(CN2CCO[C@@H]3CN(Cc4ccsc4)C[C@@H]3C2)cs1`, the INHIBITION was 22.5%.
Turning to `CCn1nc(NC(=O)Cn2ccc(C(C)=O)n2)c2ccccc21`, the INHIBITION is 7.38%.
For the compound `COc1ccccc1C1CNCCN1C(=O)c1ccc(F)cc1` (stereo unspecified), the INHIBITION turned out to be 15.5%.
Consider `CCCn1nccc1NC(=O)CN1CCc2cnc(C(C)C)nc2C1`, for which the INHIBITION was 55%.
As for `O=c1c(NCCOCCO)c(N2CCN(c3ccccc3)CC2)c1=O`, the INHIBITION was found to be 6.34%.
Consider `COCC(C)N1CCN(CCc2ccc3c(c2)CCO3)CC1` (stereo unspecified), for which the INHIBITION is 51.9%.
As for `COc1ccc(CC(C)(O)CNC(=O)Cc2ccc(F)cc2)cc1` (stereo unspecified), the INHIBITION is 77.6%.
As to `CCn1cc(NC(=O)C2CCC(=O)N2Cc2ccc(C)o2)cn1` (stereo unspecified), the INHIBITION was found to be 16.1%.
On to `O=C(NCCc1c[nH]cn1)c1ccc(S(=O)(=O)NC2CCCC2)cc1`, for which the INHIBITION is 7.65%.
For `COC(=O)c1ccc(N2CCN(C(=O)c3cccnc3)C(C)C2)cc1` (stereo unspecified), the INHIBITION is on record as 81.1%.
As for `CCC(C)N1C(=O)c2ccc(C(=O)NCCc3c[nH]cn3)cc2C1=O` (stereo unspecified), the INHIBITION was 53.2%.
Next, `Cc1cc(C)nc(N2CCC(C(=O)O)(n3ccc(C(C)(C)C)n3)CC2)n1`: 25.4%.
In the case of `CCOc1ncnc2c1CCN(Cc1cccs1)CC2` it was 36.2%.
On to `COc1ccc(NCc2c[nH]nc2-c2cccnc2)cc1`, for which the INHIBITION is on record as 56.8%.
On to `CC(=O)NCc1cc2n(n1)CCN(Cc1cccc(Cl)c1Cl)C2`, for which the INHIBITION is -26.8%.
Regarding `CC(=O)NCc1nnc2n1CCN(c1nc(C)nc3sccc13)CC2`, the INHIBITION was 55%.
On to `CN1CCC(Cc2cnc(CNC(=O)Cc3cccc(F)c3)cn2)CC1`, for which the INHIBITION was found to be 26.75%.
Take `O=C(NCC1CCCO1)c1c(-n2cnnn2)sc2c1CCC2` (stereo unspecified): the INHIBITION was -1.58%.
For `O=C(COc1cccc2c1CCC2=O)NCc1ccccc1Cl`, the INHIBITION was found to be 50%.
In the case of `COc1ccc(CNC(C)Cn2cccn2)c(OC)c1OC` (stereo unspecified) it was 25.1%.
As to `Cc1ccc(CN(C)C(=O)CN2CCCC(Cn3cncn3)C2)o1` (stereo unspecified), the INHIBITION was 15.6%.
Turning to `O=C1NC2(CCN(C(=O)c3ccccc3)CC2)CC1c1cccnc1` (stereo unspecified), the INHIBITION came out at -8.19%.
With `N#Cc1ccc(NCC(=O)Nc2ccn(Cc3cccnc3)n2)cc1`, the INHIBITION was found to be 41.4%.
As for `c1cnc(N2CCCC3(COCCN(c4nncs4)C3)C2)cn1` (stereo unspecified), the INHIBITION worked out at 17.5%.
For the compound `Cc1cnn(CC2CCCN2CCc2nc3ccccc3c(=O)[nH]2)c1` (stereo unspecified), the INHIBITION came to 61.3%.
As for `Cn1cc(CN2CC[C@]3(C[C@H](Oc4ccccn4)CO3)C2)cn1`, the INHIBITION worked out at 51.4%.
Consider `CC(C)Cc1ncc2c(n1)CN(c1nc3ccccc3cc1CO)C2`, for which the INHIBITION was found to be 33.9%.
Next, `CCn1ncc(CN2CCc3nc(-c4cccnc4)nc(O)c3C2)c1C`: 29.2%.
Turning to `Cc1cc(C(=O)N(C)C)nc(C2(C)CCCN2c2ccccc2)n1` (stereo unspecified), the INHIBITION was 23.9035%.
For the compound `Cc1occc1C(=O)N1C[C@@H]2[C@@H](C1)OCC(=O)N2Cc1cccnc1`, the INHIBITION was -6.23%.
On to `Cc1ccc(N2CCCC(NCc3cccs3)C2)nn1` (stereo unspecified), for which the INHIBITION is recorded as -19.4%.
Next, `COc1ccccc1[C@@H]1CN(Cc2csc(C(C)=O)c2)C[C@H]1C(=O)O`: -82.7%.
As to `Cc1noc(C)c1CN1Cc2nccn2CC(CN2CCOCC2)C1` (stereo unspecified), the INHIBITION amounted to 18.3%.
As to `O=C([C@H]1COC[C@H]2CN(C3CCCCC3)C[C@H]21)N1CCOCC1`, the INHIBITION was 31.2%.
Consider `CCc1nc(Cn2ccnc2-c2nccn2C)no1`, for which the INHIBITION is 45.2%.
Regarding `Fc1cc(CN2CCOC3(CCOCC3)C2)ccc1OC(F)F`, the INHIBITION stood at 86.7%.
On to `COc1ccc(Cn2c(C3CCNCC3)cc3cccnc32)cc1`, for which the INHIBITION was 36.8%.
In the case of `Cc1cc(-c2cnc(NC3CCCC3)nc2-c2ccoc2C)on1`, the INHIBITION was 78.5%.
In the case of `O=C(CC1CC1)NCc1cn2c(n1)CN(CC1CC1)CC2`, the INHIBITION came to 9.67%.
For `CCCSCC(=O)NCc1cccc(CN(C)CC)c1`, the INHIBITION is on record as 39.8%.
Take `CNc1cc(N2CCCC2CNCc2cccnc2)ncn1` (stereo unspecified): the INHIBITION is given as -3.19%.
In the case of `O=C1N(CCO)CCCC12CCN(Cc1nnc(C3CC3)o1)C2` (stereo unspecified) it was 61.1%.
For `COc1ccc(OC)c(CNCc2c(C)nc3sc(C)cn23)c1`, the INHIBITION is on record as 10.8%.
In the case of `CN(c1ncnc2c1cnn2C)C1CCCN(c2cccnn2)C1` (stereo unspecified), the INHIBITION turned out to be -12.7%.
In the case of `CCN(Cc1cccc(C(=O)Nc2cn(C)nn2)c1)[C@H]1COC[C@@H]1O`, the INHIBITION was 35.7%.
Take `Cc1c(CCC(=O)N2CCCC2c2ccnc(N(C)C)c2)cnn1C` (stereo unspecified): the INHIBITION came out at 23%.
Consider `Cn1c(CCC(=O)N2CCC3(CCCO3)CC2)nc2cccnc21`, for which the INHIBITION is reported as 27.4%.
Next, `O=C(CCn1cncn1)N1C[C@@H]2CC[C@H]1CN(Cc1cccnc1)C2`: 14.3%.
In the case of `CCCC(=O)N1CCCC(c2cc3cccnc3c(O)n2)C1` (stereo unspecified) it was 25.8%.
Consider `Cc1cccc(CN2CCc3[nH]nc(C(=O)N4CCNC(=O)C4)c3C2)n1`, for which the INHIBITION came out at 49.7%.
As for `CC(C)N(C)C(=O)C1CCN(Cc2cc3c(cc2O)CCC3)CC1`, the INHIBITION is 33.6%.
Next, `CO[C@@H]1CCN(Cc2ccoc2)[C@H]1Cc1ccccc1`: 29.5%; `CCOC(=O)c1sc(NC(=O)COC)c(C#N)c1C`: -30.8%; `O=C(c1cc(F)cc2[nH]cnc12)N1CCCCC1Cn1cccn1` (stereo unspecified): 77.4%.
In the case of `O=C(Cc1ccc(F)cc1)NCCNS(=O)(=O)C1CCCC1`, the INHIBITION is recorded as 54.9%.
Take `CCOc1ccc(Cl)cc1C1CCCCN1` (stereo unspecified): the INHIBITION was found to be 54.9%.
Turning to `Cc1n[nH]cc1CNCC(O)c1ccc(F)c(F)c1` (stereo unspecified), the INHIBITION is recorded as 1.24%.
Turning to `CSCc1cccc(S(=O)(=O)NCCCN2CCOCC2)c1`, the INHIBITION was 18.5%.
Take `CN1CCCCCC1C(=O)N1CCN(c2ccccc2C#N)CC1` (stereo unspecified): the INHIBITION was 62.4%.
On to `Cn1nc(CNC(=O)C2CCCCC2)cc1C1CC1`, for which the INHIBITION worked out at 13.6%.
Regarding `CCn1cc2[nH]c(OC)c(CNC(=O)C3CCS(=O)(=O)CC3)cc-2c1=O`, the INHIBITION was -21.8%.
With `COc1ccccc1CN1CCC(O)(Cn2ccc3ncccc32)CC1`, the INHIBITION is given as 14.7%.
Turning to `COC(C)C(=O)NS(=O)(=O)c1ccc(F)c(C(F)(F)F)c1` (stereo unspecified), the INHIBITION is 19.5%.
Regarding `CCOCC1CN(c2ccncn2)Cc2cnn(CC3CC3)c21` (stereo unspecified), the INHIBITION came to -8.19%.
In the case of `CCCc1nc(NCCOC)c2c(n1)c(C)nn2CC` it was 17%.
For the compound `Cn1ccnc1CN1CCCN(C(=O)c2ccc(O)nc2)CC1`, the INHIBITION is -24.3%.
On to `CCOCC1c2c(ncn2C(C)C)CCN1C(C)C` (stereo unspecified), for which the INHIBITION was found to be 10.5%.
On to `CCOCC1CN(Cc2ccco2)Cc2nccn2C1` (stereo unspecified), for which the INHIBITION was 10.7%.
Next, `CN(Cc1nc(CS(C)(=O)=O)no1)c1ccccc1`: 19.7%; `Cc1nc(C(C)C)sc1C(=O)NCC(C)(C)N1CCOCC1`: -20.1%.
`CSc1[nH]c(=O)c(C(=O)N2CCCC2C2CCCC2)cc1C#N` (stereo unspecified): the INHIBITION is listed as 0.672%.
Turning to `CO[C@H]1CN(Cc2cc(F)ccc2F)CC[C@@]12CCCO2`, the INHIBITION is given as -9.27%.
Next, `CSc1ccc(CNC2(c3ccc(F)cc3)CCOCC2)cc1`: 13.5%.
`CN1CC2(CCN(c3ncnc4c3CCNC4)CC2)OC1=O`: the INHIBITION is 49.5%.
In the case of `COc1ccc(S(=O)(=O)C(F)(F)F)cc1NC(=O)CSCC#N`, the INHIBITION is listed as 48.3%.
In the case of `CC(C)CCNC(=O)C1CCCN1C(=O)Nc1cccc(F)c1` (stereo unspecified), the INHIBITION came out at -11.4%.
Consider `COc1ccnc(CN2CCC=C(C(C)NC(C)=O)C2)c1OC` (stereo unspecified), for which the INHIBITION stood at 36.2%.
Next, `COCCN1CC=C(c2cccc(OC)c2)CC1`: -6.72%; `CC(C)CC(=O)NC1CC2(CCN(CCF)CC2)Oc2ccccc21` (stereo unspecified): 34.6%.
Regarding `CC(C)=CCC1(C(=O)O)CCCN(c2ccnc(C)n2)C1` (stereo unspecified), the INHIBITION was found to be 47.4%.
`CCN(C)C(=O)c1ccnn1-c1ccc2ccccn12`: the INHIBITION is on record as 51.2%.
With `COc1cccc(CN2CCC3(CCN(C(=O)[C@H]4CCCO4)CC3)C2)c1`, the INHIBITION is given as 43.2%.
In the case of `NC(=O)c1cccc(CCNCc2cccs2)c1` it was 27.7%; in that of `COc1nc2ccn(CCNc3cc(C)ccn3)c(=O)c2cc1C#N`, 58.3%; in that of `Cc1nn(C)c2c(N3CCSCC3)nc(C3CC3)nc12`, 22.6%.
`COc1ccncc1NC(=O)c1[nH]nc(C(C)C)c1Br`: the INHIBITION was 31.1%.
In the case of `C/C=C(\C)CN1C[C@H](NC(=O)CN2CCCC2=O)[C@@H](c2ccc(C)o2)C1`, the INHIBITION is 18.3%.
On to `CCN(c1ccc(C(=O)NCCCN2CCOCC2)cc1)S(=O)(=O)CC`, for which the INHIBITION amounted to -0.79%.
Turning to `Cc1nc2sc(C(=O)N3CCNC(=O)C3)c(C)c2c(=O)[nH]1`, the INHIBITION amounted to -4.35%.
For the compound `O=C(CN1CCS(=O)(=O)CC1)NC1CCCc2ccccc21` (stereo unspecified), the INHIBITION was -17.2%.
Next, `Cc1cc(C)n(CC2CCCN2CCc2ccccn2)n1` (stereo unspecified): 44.4%; `CN(C)C(=O)CN1CC[C@H]2CN(S(C)(=O)=O)C[C@@H]2C1=O`: -41.8%; `O=S(=O)(NC1CCOC1)c1ccc(C(F)(F)F)nc1` (stereo unspecified): 34.5%.
